Rows were chosen to be rich in hits. Some 21% of all compounds tested hit in one or more screens of this group.
HCMV antiviral – human cytomegalovirus inhibition | HFF cells, HCMV-luciferase reporter, 72 h; hits give low values | activity change, negative = inhibition, % at 57.5 µM | 410,000 tested, 4.5% active; in the data active = activity change below about -60%; inconclusive = no clear call, values can overlap the other calls; inactive = above about -39%; also: % is scaled to controls: 0 for no effect and ±100 for the full control effect
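Inhibition of viral replication was scored as loss of reporter luminescence in HFFs infected with HCMV-luciferase (MOI 1 PFU/cell) for 72 h; compounds tested at 2 doses, normalized to buffer and Salinomycin controls.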
Cycloheximide cs – counter-screen for Shiga toxin inhibitors: cycloheximide protein synthesis inhibition. max response, %. 300,000 tested, 12% active. AID 2314. cell reporter, cycloheximide protein synthesis inhibition counterscreen; in the data active = max response mostly above about 13%, no sharp cut-off; inactive = mostly below about 14%; also: read at 38.3 µM for the half of the compounds with a filed dose; 0% is about no effect
Pf growth 96h – inhibits malaria parasite growth, 96 h | P. falciparum luciferase reporter growth, 96 h | Potency, µM (top dose mostly 28.7 µM), inactives show top-dose activity change, negative = inhibition, actives largely listed as inhibitors | 320,000 tested, 6.9% active; also: potency is read from the fitted curve at half-maximal effect; % is scaled to controls: 0 for no effect and ±100 for the full control effect
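Infected RBCs, 2% Hct / 0.05% parasitemia final; luciferase-reporter P. falciparum; cpd 96 h, 37 C, 5% CO2; luciferase detection reagent; luminescence.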
Shiga toxin inh – blocks Shiga toxin action in Vero cells | inhibition, % at 38.7 µM | 290,000 tested, 9.2% active | Vero cells, Shiga toxin protein synthesis inhibition reporter; in the data active = inhibition mostly above about 28%, no sharp cut-off; inactive = mostly below about 43%; also: 0% is about no effect
HCV inhibitor – inhibitors of hepatitis C virus infection; 340,000 tested, 3.4% active; Potency, µM (doses to about 41.8 µM), inactives show at the highest dose activity change, negative = inhibition, hits mostly inhibitors; Huh7.5.1 HCVcc-Cre infection, luciferase reporter, 44 h; AID 651820; also: potency is read from the fitted curve at half-maximal effect; % is scaled to controls: 0 for no effect and ±100 for the full control effect
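After 44 h co-culture of compound, cells and HCVcc-Cre (~0.5 moi), substrate is added for 15 min at room temperature and luciferase measured over 15 sec. Cells were seeded at 1,000/well and pre-cultured 4 h.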
Pf growth 48h – inhibits P. falciparum growth in the first generation, 48 h. 310,000 tested, 5.9% active. AID 504832. Potency, µM (top dose mostly 28.7 µM), without a hit: at the highest dose activity change, negative = inhibition, hits mostly inhibitors. P. falciparum luciferase growth in erythrocytes, 48 h; also: potency is read from the fitted curve at half-maximal effect; % is scaled to controls: 0 for no effect and ±100 for the full control effect
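Erythrocytes infected with P. falciparum carrying an integrated firefly luciferase reporter (2% hematocrit, 0.1% parasitemia final) were exposed to compounds in RPMI 1640 with 0.5% Albumax at 37 C, 5% CO2. Growth inhibition was scored as reduced luminescence.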
An asterisk follows results filed as active. Unless noted, calls follow the shape of the dose curve; as a rule, active = well fitted inhibition curve with a large enough effect; inconclusive = small, poorly fitted or top-dose-only effect, or another doubt; inactive = no such curve, though single readings can be large or run the other way.

Screening O=C(N/N=C/c1c[nH]c2ccccc12)c1cc(-c2ccccc2)n[nH]1 returned HCMV antiviral 35, Cycloheximide cs 7, Pf growth 96h 1%, Shiga toxin inh 22, HCV inhibitor inconclusive and Pf growth 48h -5%.
For O=C(NNC(=O)C1CCC1)c1ccc(Cl)cc1 the results were HCMV antiviral 30, Cycloheximide cs -1, Pf growth 96h 15%, Shiga toxin inh -5, HCV inhibitor 1% and Pf growth 48h 28%.
CCCNC(=O)c1nc2ncc(Br)cn2n1 was read as HCMV antiviral 35, Cycloheximide cs -7, Pf growth 96h 13µM*, Shiga toxin inh -13, HCV inhibitor 10% and Pf growth 48h 26%.
For CC1=C(C)CC(C(=O)NNC(=O)c2csc(C)c2C)C(C(=O)O)C1 (centres undefined) the results were HCMV antiviral 0, Cycloheximide cs 21*, Pf growth 96h -3%, Shiga toxin inh 79*, HCV inhibitor 21% and Pf growth 48h 2%.
Cc1cc(C)c(C#N)c(SCC(=O)c2ccccc2)n1 was read as HCMV antiviral -35, Cycloheximide cs 9, Pf growth 96h 4.7µM*, Shiga toxin inh -6, HCV inhibitor -27% and Pf growth 48h -11%.
Cc1cc(F)ccc1NC(=O)Nc1ccc2c(c1)OCO2 was read as HCMV antiviral -25, Cycloheximide cs 12*, Pf growth 96h -12%, Shiga toxin inh 11, HCV inhibitor -23% and Pf growth 48h 32%.
CCCc1cc(C(=O)Nc2cccc(C(C)=O)c2)no1 was read as HCMV antiviral 69, Cycloheximide cs 31*, Pf growth 96h inconclusive, Shiga toxin inh 67* and HCV inhibitor -2%.
`OC[C@@H]1CN(Cc2ccc(-c3ccccc3)cc2)C[C@H](n2cnc3c(NCc4ccc(F)cc4)ncnc32)O1` gave HCMV antiviral -85*.
CCCOc1ccccc1N/C(=N/c1nc(C)cc(C)n1)NC(=O)COc1ccc(OC)cc1 was read as HCMV antiviral -24, Cycloheximide cs -4, Pf growth 96h 4.7µM*, Shiga toxin inh -12 and HCV inhibitor inconclusive.
For CCc1ccc(C2=NNC(=Nc3cccc(S(=O)(=O)N(C)C)c3)SC2)cc1 the results were HCMV antiviral -99*, Cycloheximide cs 7, Pf growth 96h inconclusive, Shiga toxin inh -15, HCV inhibitor 4.5µM* and Pf growth 48h inconclusive.
`C(=NN=C(NN=Cc1cccs1)NN=Cc1cccs1)c1cccs1` gave HCMV antiviral -2 and HCV inhibitor 10µM*.
`CC1CN(c2nc3c(c(=O)n(Cc4ccc(Cl)c(Cl)c4)c(=O)n3C)n2C)CC(C)O1` (centres undefined) gave HCMV antiviral -21, Cycloheximide cs -2, Shiga toxin inh -22, HCV inhibitor inconclusive and Pf growth 48h 6.6µM*.
For COc1ccc(-c2n[nH]c(C)c2-c2cc(OC)ccc2O)cc1 the results were HCMV antiviral 43, Cycloheximide cs 8, Shiga toxin inh -26, HCV inhibitor 8% and Pf growth 48h 20%.
Screening Cc1ccc2cn[nH]c2c1NC(N)=S returned HCMV antiviral -3, Cycloheximide cs 31, Pf growth 96h inconclusive, Shiga toxin inh 48*, HCV inhibitor 14% and Pf growth 48h -6%.
Screening COc1ccc(-c2nnc(SCC(=O)Nc3ccc(F)cc3)s2)cc1 returned HCMV antiviral -12.
For O=C(CSc1nnc(NC(=O)c2ccc(F)cc2F)s1)NC1CCCC1 the results were HCMV antiviral 75, Cycloheximide cs 22*, Pf growth 96h 72%, Shiga toxin inh 28, HCV inhibitor inconclusive and Pf growth 48h 73%.
Screening Cc1cccc(C)c1NC(=O)CN(C)C(=O)c1cccc(S(=O)(=O)N2CCN(c3ccccc3)CC2)c1 returned HCMV antiviral -8, Cycloheximide cs -1, Pf growth 96h inconclusive, Shiga toxin inh 1 and Pf growth 48h -8%.
`COc1cc(C(CC(=O)Nc2ccc(C)c(F)c2)N2Cc3ccccc3C2=O)cc(OC)c1OC` (centres undefined) gave HCMV antiviral -2.
For COc1ccc(OC)c(CCNC(=O)Cc2ccc(NC(=O)C3=C(C)OCCS3)cc2)c1 the results were HCMV antiviral -19.
`Cc1nc2cc(C(=O)NCCC3=CCCCC3)ccc2n1-c1ccc(Br)cc1` gave HCMV antiviral -17.
Cc1ccc(NC(=O)CSc2nc3ccccc3c(=O)n2CCCC(=O)NCCCN2CCOCC2)cc1C was read as HCMV antiviral inconclusive, Cycloheximide cs -8, Pf growth 96h 13µM*, Shiga toxin inh -13, HCV inhibitor -15% and Pf growth 48h inconclusive.
For CCCNC(=O)C1(C)CCCN(Cc2c(F)cccc2F)C1 (centres undefined) the results were HCMV antiviral -7.
O=C(NCCCl)c1ccc(OCc2ccccc2)cc1Cl was read as HCMV antiviral 80, Cycloheximide cs 34*, Pf growth 96h 200%, Shiga toxin inh 66*, HCV inhibitor 10% and Pf growth 48h 78%.
`CCOc1cc(NC(=S)NCC2CCCO2)c(OCC)cc1NC(=O)c1ccc(C)cc1` (centres undefined) gave HCMV antiviral 51, Cycloheximide cs 3, Pf growth 96h inconclusive, Shiga toxin inh -10, HCV inhibitor inconclusive and Pf growth 48h -2%.
CCCn1c(C)cc(C(=O)COC(=O)c2cc(S(=O)(=O)NCC(C)C)c(Cl)cc2Cl)c1C was read as HCMV antiviral -7, Cycloheximide cs 14, Shiga toxin inh -9, HCV inhibitor 10µM* and Pf growth 48h 5%.
For CCC(CC)C(=O)Nc1cc(C(=O)NCCc2ccccc2)ccc1Cl the results were HCMV antiviral 11, Cycloheximide cs 33*, Pf growth 96h 36%, Shiga toxin inh 16, HCV inhibitor -11% and Pf growth 48h 12%.
CCOc1ccc(OCCC(=O)OCC(=O)Nc2cc(OCC)c(N3CCOCC3)cc2OCC)cc1 was read as HCMV antiviral 22, Pf growth 96h -1%, HCV inhibitor inconclusive and Pf growth 48h inconclusive.
COCCN(C(=O)c1ccc(-c2ccc(Cl)cc2)o1)c1c(N)n(Cc2ccccc2)c(=O)[nH]c1=O was read as HCMV antiviral -40, Pf growth 96h inconclusive, HCV inhibitor 21% and Pf growth 48h inconclusive.

High-throughput results: PubChem, National Center for Advancing Translational Sciences (NCATS)
